About 460 (31%) of roughly 1,500 compounds were called active. Not shown: some 1% with an inconclusive outcome. The list is a sample of the results. Measured potencies and affinities stand elsewhere. Unmarked numbers belong to inactive results.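 Rule for the calls: active = curve reaches 40% activation over neutral controls at an AC40 no higher than the top valid tested concentration; inconclusive = no clear call, values can overlap the other calls; inactive = signal moving opposite to the expected increase, and the rest.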

This test can be described thus: activators of glucose-dependent insulin secretion, dose response, cell-based, INS-1E, Gaussia luciferase, luminescence, cherry-pick, set 2 (AID 977607).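 Note: 0% = median of the plate neutral control wells.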 Particulars: INS-1E GLuc insulin secretion reporter, 2-3 h, active compounds read high; at 35 µM, 100% = signal doubled over neutral wells unless noted.
Consider `Cc1cccc(NCc2ccccc2)c1`, for which the max activation is -18.2% [at 0.0016 µM, 100% = signal doubled over neutral wells].

For the compound `Cc1ccc(NCc2cccc(B(O)O)c2)cc1`, the max activation is -34.5%.

`COc1ccc(/C=N/Nc2nc(-c3ccc(Cl)cc3)cc(C(F)(F)F)n2)c(OC)c1`: the max activation was 30.4%.

As for `S=C(NCc1ccccc1)Nc1ccc2cn[nH]c2c1`, the max activation is -24.4% [at 0.046 µM, 100% = signal doubled over neutral wells].

Consider `COc1ccccc1C(=O)N/N=C(\C)CC(=O)Nc1ccc2c(c1)OCCO2`, for which the max activation is 15.2% [at 0.005 µM, 100% = signal doubled over neutral wells].

With `CCOc1ncccc1C(=O)NNC(=O)c1ccccc1-n1cccc1`, the max activation was -7.28% [at 3.8 µM, 100% = signal doubled over neutral wells].

As to `CCOc1ncccc1C(=O)Nc1cccc(S(=O)(=O)NC2=NCCC2)c1`, the max activation is -12.4% [at 0.135 µM, 100% = signal doubled over neutral wells].

With `CCOc1ncccc1C(=O)NCc1ccc(C)cc1`, the max activation was -15% [at 0.046 µM, 100% = signal doubled over neutral wells].

Take `CC(Oc1ccccc1Cl)C(=O)Nc1ccc(S(=O)(=O)Nc2nccs2)cc1` (stereo not given): the max activation is -19.7% [at 0.135 µM, 100% = signal doubled over neutral wells].

On to `CNC(=O)c1cc(C(=O)c2ccccc2Br)c[nH]1`, for which the max activation is 25.1% [at 0.135 µM, 100% = signal doubled over neutral wells].

With `COC(=O)CN(c1cccc(C)c1)S(=O)(=O)c1ccccc1`, the max activation is 23.2% [at 0.42 µM, 100% = signal doubled over neutral wells].

As to `CCN(CC(=O)Nc1ccccc1OC)C(=O)C1CCCC1`, the max activation was -15.2% [at 3.8 µM, 100% = signal doubled over neutral wells].

On to `O=C(Nc1ccc(F)cc1)N1CCCCN2[C@@H](CO)[C@@H](c3ccc(C#Cc4ccccc4)cc3)[C@@H]2C1`, for which the max activation was 21.6% [at 0.0016 µM, 100% = signal doubled over neutral wells].

In the case of `O=C1CC(NS(=O)(=O)c2cccs2)CN1c1cccc(F)c1` (stereo not given), the max activation is -15.9% [at 11 µM, 100% = signal doubled over neutral wells].

`C=CCNC(=O)COc1coc(CN2CCN(C(=O)c3ccco3)CC2)cc1=O`: the max activation was -8.4% [at 0.046 µM, 100% = signal doubled over neutral wells].

Consider `CCn1ncc2c1C(=O)NC1c3ccccc3C(=O)N21` (stereo not given), for which the max activation was -17.7% [at 0.0016 µM, 100% = signal doubled over neutral wells].

Take `c1ccc2nc3c(nc2c1)c1ccccc1n3CCN1CCOCC1`: the max activation was -14.9% [at 0.005 µM, 100% = signal doubled over neutral wells].

On to `CC(=O)Nc1nc(C)nc(-c2ccccc2OC(C)=O)n1`, for which the max activation was -19.4% [at 0.046 µM, 100% = signal doubled over neutral wells].

For `O=c1c2ccccc2nc(-c2ccco2)n1Cc1ccccc1`, the max activation is -18.2% [at 0.046 µM, 100% = signal doubled over neutral wells].

For the compound `O=c1c2ccccc2nc(-c2ccco2)n1/N=C/c1ccco1`, the max activation was -20.6% [at 0.0016 µM, 100% = signal doubled over neutral wells].

For `CSc1ncccc1C(=O)NCCc1ccccc1F`, the max activation is 23.1% [at 3.8 µM, 100% = signal doubled over neutral wells].

For the compound `COCCOc1ccc(C(F)(F)F)cc1NC(=O)c1ccccc1F`, the max activation is -23.9% [at 3.8 µM, 100% = signal doubled over neutral wells].

For the compound `O=C(NCCCNc1ccnc2cc(Cl)ccc12)c1ccccc1F`, the max activation was -28.3%.

Turning to `O=S(=O)(c1cccs1)N1CN(C2CCCCC2)c2nc3ccccc3nc21`, the max activation is -12.2%.

For `Cc1ccc(OCC(=O)NNC(=O)CCC(=O)Nc2ccc(C)cc2C)cc1`, the max activation was -27.6% [at 3.8 µM, 100% = signal doubled over neutral wells].

With `Cc1ccc(S(=O)(=O)N(CC(=O)Nc2ccc(C)cc2C)C(=O)N2CCN(C)CC2)cc1`, the max activation is 42% [at 0.046 µM, 100% = signal doubled over neutral wells].

In the case of `CC(=O)N1CCN(C(=O)COC(=O)c2ccc(S(C)(=O)=O)cc2)CC1`, the max activation is 25.9%.

For `CCC(=O)Nc1nnc(Sc2ccc(N(C)C)cc2)s1`, the max activation was -22.3% [at 0.046 µM, 100% = signal doubled over neutral wells].

As to `CCSc1nnc(NC(=O)c2csc(C)c2)s1`, the max activation is -21.3% [at 0.0016 µM, 100% = signal doubled over neutral wells].

Turning to `CCC(CC)NC(=O)CN1CCN(S(=O)(=O)c2cccs2)CC1`, the max activation was -15.7% [at 3.8 µM, 100% = signal doubled over neutral wells].

With `Cc1nnc2c(NCCC(C)C)nc3ccccc3n12`, the max activation is -15%.

Turning to `CC1(C)Cc2c(cnn2-c2ccccc2)C(NC(=O)CCN2CCCC2=O)C1` (stereo not given), the max activation was -18.4%.

For `Cc1ccc(-n2ncc3c2CC(C)(C)CC3NC(=O)CCCN2CCCC2=O)cc1` (stereo not given), the max activation is -26.8% [at 0.046 µM, 100% = signal doubled over neutral wells].

As to `CCn1nc(NC(=O)c2ccco2)c2cc3ccccc3nc21`, the max activation is 61.7% [at 11 µM, 100% = signal doubled over neutral wells].

Take `CCCn1nc(NC(=O)c2ccco2)c2cc3ccccc3nc21`: the max activation was -15.7% [at 0.0016 µM, 100% = signal doubled over neutral wells].

As for `CCOc1ccc(CCNC(=O)CCNC(=O)c2ccco2)cc1OCC`, the max activation was 12.9% [at 3.8 µM, 100% = signal doubled over neutral wells].

Consider `CC1(C)CC(=O)C(C=NC2CC(C)(C)NC(C)(C)C2)=C(O)C1`, for which the max activation is -17.1% [at 0.005 µM, 100% = signal doubled over neutral wells].

Consider `CCSc1nnc(-c2cccnc2)n1-c1ccc(C)c(Cl)c1`, for which the max activation is -13.6% [at 0.0016 µM, 100% = signal doubled over neutral wells].

As to `CN(c1ccc(C(=O)N2CCN(Cc3ccccc3)CC2)cc1)S(=O)(=O)c1ccccc1`, the max activation is -44.5%.

On to `O=C(CN1C(=O)CCC1=O)Nc1cccc2c1C(=O)NC2=O`, for which the max activation was -14.9% [at 1.2 µM, 100% = signal doubled over neutral wells].

Consider `CN(Cc1ccc(OCC(O)CN(C)Cc2ccccc2)cc1)Cc1nccn1C` (stereo not given), for which the max activation is -10.6% [at 0.0016 µM, 100% = signal doubled over neutral wells].

In the case of `O=C(NNC1CCN(Cc2ccccc2)CC1)c1ccccc1`, the max activation was -25% [at 3.8 µM, 100% = signal doubled over neutral wells].

As for `N=c1n(CCN2CCCCC2)c2ccccc2n1CC(O)COc1ccccc1` (stereo not given), the max activation is -22.3% [at 1.2 µM, 100% = signal doubled over neutral wells].

On to `Cc1cccc2[nH]c3c(N4CC=C(c5ccc(F)cc5)CC4)ncnc3c12`, for which the max activation is 18.7% [at 1.2 µM, 100% = signal doubled over neutral wells].

As for `FC(F)(F)c1cc(-c2ccccc2)nc(-n2cc(Cl)cn2)n1`, the max activation is -21.3% [at 0.015 µM, 100% = signal doubled over neutral wells].

Turning to `CCN(C[C@H]1N[C@@](CC)(C(=O)OC)[C@H]2C(=O)N(C)C(=O)[C@@H]12)S(=O)(=O)c1ccc(OC)cc1`, the max activation is -12.8% [at 0.42 µM, 100% = signal doubled over neutral wells].

On to `COc1ccc(C(=O)C2CCCN(Cc3cccn3-c3nccs3)C2)cc1OC` (stereo not given), for which the max activation was -15.9% [at 0.005 µM, 100% = signal doubled over neutral wells].

As for `COc1ccc(F)cc1C(=O)C1CCCN(C(=O)c2ccc(C(C)=O)s2)C1` (stereo not given), the max activation is -19.8%.

`CCOC(=O)c1[nH]cnc1C(=O)NC(C)C`: the max activation was -21.9% [at 0.135 µM, 100% = signal doubled over neutral wells].

`CC(C)C[C@H](NC(=O)c1nc[nH]c1C(=O)NC1CCN(C(=O)OC(C)(C)C)CC1)C(=O)OC(C)(C)C`: the max activation is 60.6%.

As to `CN1C(=O)NC(c2ccc(O)cc2)C2=C1CN(c1ccccc1)C2=O` (stereo not given), the max activation is -22.4% [at 3.8 µM, 100% = signal doubled over neutral wells].

For `CC(C)c1c(C(=O)N/N=C/c2cccc3ccccc23)nnn1-c1nonc1N`, the max activation is -43.8%.

`O=C(COc1ccccc1Cl)NNC(=O)c1ccc2nc[nH]c2c1`: the max activation is 15.8% [at 1.2 µM, 100% = signal doubled over neutral wells].

In the case of `COC(=O)C[C@@H]1OC[C@H](C(C)C)N1S(=O)(=O)c1ccc(C)cc1`, the max activation is -15.5%.

Take `O=C(COC(=O)c1ncc(Cl)c(Cl)c1Cl)NC1CCS(=O)(=O)C1` (stereo not given): the max activation is -18.3%.

These data come from PubChem BioAssay AID977607 (Broad Institute, 2014).
